PubChem BioAssay AID1159580 (chemical genetic matrix, 2015)
The campaign covered roughly 5,500 compounds. About 2,000 (36%) were called active. Another 18% or so got no clear call; they are omitted. No stated cut-off is given here; in the data, active means normalized growth mostly below about 0.91 (no sharp cut-off); inconclusive means no clear call, values can overlap the other calls; inactive means mostly above about 0.92. This is one part of the list.

Assay: chemical genetic growth profiling, strain panel (AID 1159580);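 further: tested at 20 µM; growth read once vehicle control cultures reached saturation at 30 °C; 1 = growth at the plate median or of vehicle wells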
Details: growth OD
[1] = S. cerevisiae deletion strains, locus YAL013W, strain DEP1, stronger effect = lower value
[2] = S. cerevisiae deletion strains, locus YBR229C, strain ROT2, stronger effect = lower value
[3] = S. cerevisiae deletion strains, locus YDL101C, strain DUN1, stronger effect = lower value
[4] = S. cerevisiae deletion strains, locus YDL134C, strain PPH21, stronger effect = lower value
[5] = S. cerevisiae deletion strains, locus YDR150W, strain NUM1, stronger effect = lower value
[6] = S. cerevisiae deletion strains, locus YEL061C, strain CIN8, stronger effect = lower value
[7] = S. cerevisiae deletion strains, locus YGR078C, strain PAC10, stronger effect = lower value
[8] = S. cerevisiae deletion strains, locus YHR030C, strain SLT2, stronger effect = lower value
[9] = S. cerevisiae deletion strains, locus YHR087W, strain rtc3, stronger effect = lower value
[10] = S. cerevisiae deletion strains, locus YJR043C, strain POL32, stronger effect = lower value
[11] = S. cerevisiae deletion strains, locus YJR075W, strain HOC1, stronger effect = lower value
[12] = S. cerevisiae deletion strains, locus YLR039C, strain RIC1, stronger effect = lower value
[13] = S. cerevisiae deletion strains, locus YLR058C, strain SHM2 (second series), stronger effect = lower value
[14] = S. cerevisiae deletion strains, locus YLR085C, strain ARP6, stronger effect = lower value
[15] = S. cerevisiae deletion strains, locus YLR262C, strain YPT6, stronger effect = lower value
[16] = S. cerevisiae deletion strains, locus YML094W, strain GIM5, stronger effect = lower value
[17] = S. cerevisiae deletion strains, locus YMR219W, strain ESC1, stronger effect = lower value
[18] = S. cerevisiae deletion strains, locus YMR263W, strain SAP30, stronger effect = lower value
[19] = S. cerevisiae deletion strains, locus YNL153C, strain GIM3, stronger effect = lower value
[20] = S. cerevisiae deletion strains, locus YNL298W, strain CLA4 (second series), stronger effect = lower value
[21] = S. cerevisiae deletion strains, locus YNL322C, strain KRE1, stronger effect = lower value
[22] = S. cerevisiae deletion strains, locus YNR030W, strain Alg12, stronger effect = lower value
[23] = S. cerevisiae deletion strains, locus YPL055C, strain LGE1, stronger effect = lower value
[24] = S. cerevisiae deletion strains, locus YPL241C, strain CIN2, stronger effect = lower value
[25] = S. cerevisiae deletion strains, locus YPR135W, strain CTF4, stronger effect = lower value
[26] = S. cerevisiae deletion strains, locus YAR019C, strain CDC15, stronger effect = lower value
[27] = S. cerevisiae deletion strains, locus YBL105C, strain PKC1, stronger effect = lower value
[28] = S. cerevisiae deletion strains, locus YBR135W, strain CKS1, stronger effect = lower value
[29] = S. cerevisiae deletion strains, locus YBR136W, strain MEC1, stronger effect = lower value
[30] = S. cerevisiae deletion strains, locus YBR160W, strain CDC28, stronger effect = lower value
[31] = S. cerevisiae deletion strains, locus YDL017W, strain CDC7, stronger effect = lower value
[32] = S. cerevisiae deletion strains, locus YDL028C, strain MPS1, stronger effect = lower value
[33] = S. cerevisiae deletion strains, locus YDL108W, strain KIN28, stronger effect = lower value
[34] = S. cerevisiae deletion strains, locus YDL132W, strain cdc53, stronger effect = lower value
[35] = S. cerevisiae deletion strains, locus YDL214C, strain PRR2, stronger effect = lower value
[36] = S. cerevisiae deletion strains, locus YDR052C, strain DBF4, stronger effect = lower value
[37] = S. cerevisiae deletion strains, locus YDR054C, strain cdc34, stronger effect = lower value
[38] = S. cerevisiae deletion strains, locus YDR226W, strain ADK1, stronger effect = lower value
[39] = S. cerevisiae deletion strains, locus YDR477W, strain SNF1, stronger effect = lower value
[40] = S. cerevisiae deletion strains, locus YER123W, strain YCK3, stronger effect = lower value
[41] = S. cerevisiae deletion strains, locus YER133W, strain GLC7, stronger effect = lower value
[42] = S. cerevisiae deletion strains, locus YFL009W, strain cdc4, stronger effect = lower value
[43] = S. cerevisiae deletion strains, locus YFL029C, strain CAK1, stronger effect = lower value
[44] = S. cerevisiae deletion strains, locus YFR003C, strain YPI1, stronger effect = lower value
[45] = S. cerevisiae deletion strains, locus YFR019W, strain FAB1, stronger effect = lower value
[46] = S. cerevisiae deletion strains, locus YFR028C, strain CDC14, stronger effect = lower value
[47] = S. cerevisiae deletion strains, locus YGR040W, strain KSS1, stronger effect = lower value
[48] = S. cerevisiae deletion strains, locus YGR052W, strain FMP48, stronger effect = lower value
[49] = S. cerevisiae deletion strains, locus YGR092W, strain DBF2, stronger effect = lower value
[50] = S. cerevisiae deletion strains, locus YHR079C, strain IRE1, stronger effect = lower value
[51] = S. cerevisiae deletion strains, locus YHR082C, strain KSP1, stronger effect = lower value
[52] = S. cerevisiae deletion strains, locus YHR205W, strain SCH9, stronger effect = lower value
[53] = S. cerevisiae deletion strains, locus YIL147C, strain SLN1, stronger effect = lower value
[54] = S. cerevisiae deletion strains, locus YJL095W, strain BCK1, stronger effect = lower value
[55] = S. cerevisiae deletion strains, locus YJL128C, strain PBS2, stronger effect = lower value
[56] = S. cerevisiae deletion strains, locus YJL157C, strain FAR1, stronger effect = lower value
[57] = S. cerevisiae deletion strains, locus YJR016C, strain ILV3, stronger effect = lower value
[58] = S. cerevisiae deletion strains, locus YJR066W, strain TOR1 (second series), stronger effect = lower value
[59] = S. cerevisiae deletion strains, locus YJR066W, strain TOR1, stronger effect = lower value
[60] = S. cerevisiae deletion strains, locus YKL048C, strain ELM1, stronger effect = lower value
[61] = S. cerevisiae deletion strains, locus YKL067W, strain YNK1, stronger effect = lower value
[62] = S. cerevisiae deletion strains, locus YKL101W, strain HSL1, stronger effect = lower value
[63] = S. cerevisiae deletion strains, locus YKL193C, strain SDS22, stronger effect = lower value
[64] = S. cerevisiae deletion strains, locus YKL203C, strain TOR2, stronger effect = lower value
[65] = S. cerevisiae deletion strains, locus YLR113W, strain HOG1, stronger effect = lower value
[66] = S. cerevisiae deletion strains, locus YLR133W, strain CKI1, stronger effect = lower value
[67] = S. cerevisiae deletion strains, locus YLR403W, strain SFP1, stronger effect = lower value
[68] = S. cerevisiae deletion strains, locus YML070W, strain DAK1, stronger effect = lower value
[69] = S. cerevisiae deletion strains, locus YMR001C, strain CDC5, stronger effect = lower value
[70] = S. cerevisiae deletion strains, locus YMR205C, strain PFK2 (second series), stronger effect = lower value
[71] = S. cerevisiae deletion strains, locus YMR277W, strain FCP1, stronger effect = lower value
[72] = S. cerevisiae deletion strains, locus YNL006W, strain LST8, stronger effect = lower value
[73] = S. cerevisiae deletion strains, locus YNL020C, strain ARK1, stronger effect = lower value
[74] = S. cerevisiae deletion strains, locus YNL161W, strain CBK1, stronger effect = lower value
[75] = S. cerevisiae deletion strains, locus YNL183C, strain NPR1, stronger effect = lower value
[76] = S. cerevisiae deletion strains, locus YNL207W, strain RIO2, stronger effect = lower value
[77] = S. cerevisiae deletion strains, locus YNL222W, strain SSU72, stronger effect = lower value
[78] = S. cerevisiae deletion strains, locus YNL307C, strain MCK1 (second series), stronger effect = lower value
[79] = S. cerevisiae deletion strains, locus YOL078W, strain AVO1, stronger effect = lower value
[80] = S. cerevisiae deletion strains, locus YOL136C, strain PFK27, stronger effect = lower value
[81] = S. cerevisiae deletion strains, locus YOR061W, strain CKA2, stronger effect = lower value
[82] = S. cerevisiae deletion strains, locus YOR119C, strain RIO1, stronger effect = lower value
[83] = S. cerevisiae deletion strains, locus YOR231W, strain MKK1, stronger effect = lower value
[84] = S. cerevisiae deletion strains, locus YOR329C, strain SCD5, stronger effect = lower value
[85] = S. cerevisiae deletion strains, locus YPL031C, strain PHO85, stronger effect = lower value
[86] = S. cerevisiae deletion strains, locus YPL153C, strain RAD53, stronger effect = lower value
[87] = S. cerevisiae deletion strains, locus YPL204W, strain HRR25, stronger effect = lower value
[88] = S. cerevisiae deletion strains, locus YPL209C, strain IPL1, stronger effect = lower value
[89] = S. cerevisiae deletion strains, locus YPL256C, strain CLN2, stronger effect = lower value
[90] = S. cerevisiae deletion strains, locus YPR025C, strain CCL1, stronger effect = lower value
[91] = S. cerevisiae deletion strains, locus YPR106W, strain ISR1, stronger effect = lower value
[92] = S. cerevisiae deletion strains, locus YPR111W, strain DBF20, stronger effect = lower value
[93] = S. cerevisiae deletion strains, strain NNK1, stronger effect = lower value
[94] = S. cerevisiae deletion strains, strain TSCII, stronger effect = lower value

Measured: normalized growth

N#Cc1sccc1Br
active: [24] 1.32 [resistant]
inactive: [1] 0.995 | [2] 0.982 | S. cerevisiae deletion strains, locus YCL061C, strain MRC1, stronger effect = lower value 1.02 | [3] 0.967 | [4] 0.993 | [5] 1.06 | [6] 1 | [7] 0.999 | [8] 0.961 | [9] 0.986 | [10] 1.01 | [11] 1.03 | [12] 1 | [13] 0.991 | [14] 1.1 | [15] 1 | [16] 0.982 | [17] 0.991 | [18] 1.04 | [19] 1.02 | [20] 1.04 | [21] 0.997 | [22] 1 | [23] 1.02 | [25] 1.04 | S. cerevisiae strains, strain wild type, stronger effect = lower value 0.99

O=C(c1cc2c(s1)-c1ccccc1CC2)N1CCN(Cc2ccccc2)CC1
inactive: [26] 1 | [27] 1 | [28] 0.996 | [29] 0.999 | [30] 0.998 | [31] 1 | [32] 0.999 | [3] 0.999 | [33] 0.998 | [34] 0.993 | [35] 0.965 | [36] 1 | [37] 0.99 | [38] 1 | [39] 0.982 | [40] 0.929 | [41] 0.985 | [42] 1.01 | [43] 1 | [44] 0.998 | [45] 0.941 | [46] 0.996 | [47] 0.962 | [48] 1.1 | [49] 0.988 | [8] 1 | [50] 0.971 | [51] 1.04 | [52] 0.94 | [53] 1 | [54] 0.974 | [55] 0.974 | [56] 0.976 | [57] 0.988 | [58] 0.958 | [59] 1.07 | [60] 0.984 | [61] 0.955 | [62] 0.984 | [63] 1 | [64] 1.01 | [65] 0.96 | [66] 0.971 | [67] 0.966 | [68] 0.953 | [69] 1 | [70] 0.981 | [71] 1.01 | [72] 1.02 | [73] 0.982 | [74] 1 | [75] 0.984 | [76] 1 | [77] 1.01 | [78] 0.963 | [79] 1.01 | [80] 0.964 | [81] 1 | [82] 1.1 | [83] 0.981 | [84] 1.01 | [85] 0.981 | [86] 0.975 | [87] 0.951 | [88] 1.01 | [89] 0.958 | [90] 1 | [91] 0.996 | [92] 0.977 | [93] 0.998 | [94] 1

O=C(Nc1cccnc1)c1cccc(Cl)c1Cl
inactive: [1] 0.977 | [2] 0.993 | [3] 0.98 | [4] 0.988 | [5] 0.957 | [6] 0.971 | [7] 0.983 | [8] 0.935 | [9] 0.99 | S. cerevisiae deletion strains, locus YJL187C, strain SWE1, stronger effect = lower value 1.01 | [10] 0.993 | [11] 0.991 | S. cerevisiae deletion strains, locus YKL190W, strain CNB1, stronger effect = lower value 0.989 | [12] 1.02 | [13] 1 | [14] 0.955 | [15] 1.01 | [16] 0.946 | [17] 0.992 | [18] 1.01 | S. cerevisiae deletion strains, locus YMR307W, strain GAS1, stronger effect = lower value 1.01 | S. cerevisiae deletion strains, locus YNL128W, strain TEP1, stronger effect = lower value 0.976 | [19] 0.994 | [20] 0.946 | [21] 0.982 | [22] 0.975 | S. cerevisiae deletion strains, locus YOL006C, strain TOP1, stronger effect = lower value 0.943 | [23] 1.02 | [24] 0.985 | [25] 0.856

O=C(Nc1cccnc1)c1cc2c(s1)-c1ccccc1CC2
active: [39] 0.666 | [40] 0.592 | [41] 0.548 | [47] 0.614 | [48] 0.602 | [8] 0.477 | [50] 0.495 | [51] 0.583 | [54] 0.482 | [64] 0.59 | [65] 0.394 | [68] 0.679 | [75] 0.455 | [82] 0.636 | [83] 0.515 | [85] 0.574 | [86] 0.529 | [87] 0.522 | [89] 0.476
inactive: [26] 0.925 | [27] 0.93 | [28] 0.919 | [29] 0.926 | [30] 0.93 | [31] 0.937 | [32] 0.921 | [3] 0.932 | [33] 0.924 | [34] 0.903 | [35] 0.745 | [36] 0.919 | [37] 0.9 | [38] 0.911 | [42] 0.915 | [43] 0.912 | [44] 0.928 | [45] 0.91 | [46] 0.918 | [49] 0.524 | [52] 0.755 | [53] 0.919 | [55] 0.946 | [56] 0.73 | [57] 0.92 | [58] 0.694 | [59] 0.532 | [60] 0.823 | [61] 0.736 | [62] 0.811 | [63] 0.918 | [66] 0.808 | [67] 0.663 | [69] 0.918 | [70] 0.767 | [71] 0.918 | [72] 0.93 | [73] 0.802 | [74] 0.924 | [76] 0.903 | [77] 0.917 | [78] 0.757 | [79] 0.918 | [80] 0.725 | [81] 0.806 | [84] 0.924 | [88] 0.932 | [90] 0.922 | [91] 0.926 | [92] 0.915 | [93] 0.912 | [94] 0.915
